Source: the supplement of paper PMC10732440
± gives the standard deviation of the averaged measurements.

Test system: Caenorhabditis elegans N2 infected with Nematocida parisii ERTm1
Assay: progeny production relative to DMSO uninfected control; higher = more progeny despite microsporidia infection (inhibition of infection with low host toxicity)
Conditions: infection time 6 days
Procedure, shortened: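 Bleach-synchronised wild-type C. elegans L1 larvae (100 per well) were placed in 96-well plates with K-medium, E. coli OP50 and 15,000 N. parisii spores/μL, with compound pinned to 100 μM or 40 μM in 1% DMSO. Plates were shaken at 21°C for 6 days; worms were then Rose Bengal-stained, flatbed-scanned and counted with WorMachine, each compound and dose tested three times. Progeny production is given as a percentage of the spore-free vehicle control, averaged across replicates.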

SMILES	progeny production (40 µM) [%]	progeny production (100 µM) [%]
CCc1ccc(C2CC(C(F)(F)F)n3ncc(C(=O)NCc4ccc(OC)cc4)c3N2)cc1 (configuration not stated)	8.73 ± 4.8	7.32 ± 3.4
O=[N+]([O-])c1cn(Cc2nc(O)nc(O)c2Br)cn1	8.41 ± 4.5	8.29 ± 4.9
C[C@@H](c1nc(-c2ccc(C#N)cc2)cs1)[C@](O)(Cn1cncn1)c1ccc(F)cc1F	5.04 ± 1.2	14.7 ± 10
CC(Oc1ccc(Cl)cc1Cl)C(=O)NCc1ccc2c(c1)OCO2 (configuration not stated)	3.27 ± 0.72	14.5 ± 9.6
CC(C)(C)c1ccc(C(Cn2cccc(C(F)(F)F)c2=O)NC2Cc3ccccc3C2)cc1 (configuration not stated)	1.91 ± 1.3	13.4 ± 9.4
Cc1c[nH]c(=O)nc1NCc1ccccc1	7.05 ± 4.5	8.45 ± 2.8
OC(Cn1cncn1)(Cn1cncn1)c1ccc(F)cc1F	3.82 ± 1.7	22 ± 18
CCc1cc(O)c(Oc2cccnc2N)cc1F	6.17 ± 3.4	10.2 ± 5.5
Nc1nc(-c2ccccc2)nc2c1ncn2[C@@H]1O[C@H](COS(=O)(=O)NC(=O)c2ccccc2O)[C@@H](O)[C@H]1O	6.94 ± 2.3	6.74 ± 3.1
Nc1nc2c(Cc3cccnc3)c[nH]c2c(=O)[nH]1	5.79 ± 0.11	16.4 ± 9.7
O=c1[nH]cnc2c1ncn2[C@H]1CC[C@@H](CO)O1	6.61 ± 0.81	9.85 ± 7.2
NS(=O)(=O)c1ccc(NC(=O)NC(c2ccccc2)c2ccccc2)cc1	6.18 ± 1.6	16.9 ± 14
Cc1ncc([N+](=O)[O-])n1CC(C)O (configuration not stated)	7.4 ± 3.9	7.52 ± 8.6
O=C(NCc1ccc(F)cc1)c1c(O)c2ncccc2[nH]c1=O	5.38 ± 2.2	16 ± 8.6
NC(=O)c1c(N)sc2c1CCCCC2	3.71 ± 1.1	8.33 ± 4.8
CC(C)(C)c1cc(C(=O)/C(C#N)=N/Nc2cccc(Cl)c2)no1	4.44 ± 0.8	13.4 ± 11
